AmpC no deterg: blocks E. coli AmpC beta-lactamase in detergent-free assay; P00811; Potency, µM (top dose mostly 57.1 µM), for the others: at the highest dose activity change, negative = inhibition, actives largely listed as inhibitors; actives 0.52% (n = 330,000); AmpC nitrocefin hydrolysis, absorbance 480 nm, 0.0001% Triton;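 note: plate controls were no compound for no effect and no enzyme for full effect; nearly all actives have a fitted effect of over 20% in size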
Target sequence (P00811 whole entry, looked up): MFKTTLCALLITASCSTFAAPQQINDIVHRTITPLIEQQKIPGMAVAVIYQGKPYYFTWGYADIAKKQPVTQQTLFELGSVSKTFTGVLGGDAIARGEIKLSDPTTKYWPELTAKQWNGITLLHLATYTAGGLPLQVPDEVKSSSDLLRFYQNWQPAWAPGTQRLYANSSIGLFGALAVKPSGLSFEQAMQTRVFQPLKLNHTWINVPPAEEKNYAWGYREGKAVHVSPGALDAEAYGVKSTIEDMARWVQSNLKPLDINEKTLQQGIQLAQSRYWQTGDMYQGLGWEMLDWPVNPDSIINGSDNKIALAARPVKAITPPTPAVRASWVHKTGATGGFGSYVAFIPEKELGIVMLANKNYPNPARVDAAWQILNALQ
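AmpC (5.3 nM in the dispensed reagent) in 20 mM phosphate pH 7.0 with 0.01% (detergent screen) or 0.0001% Triton X-100 was preincubated with compounds for 15 min at room temperature. Nitrocefin was then added from an 800 uM solution, and hydrolysis was followed at 480 nm.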
Pf growth 96h: P. falciparum growth inhibition at 96 hour, primary screen for plastid delayed-death inhibitors; Potency, µM (top dose mostly 28.7 µM), for the others: top-dose activity change, negative = inhibition, hits mostly inhibitors; P. falciparum luciferase reporter growth, 96 h; actives 6.9% (n = 320,000); AID 504834; note: % is set by controls: 0 for no effect and ±100 for the full control effect
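Erythrocytes infected with luciferase-expressing P. falciparum were dispensed at 2% hematocrit and 0.05% parasitemia (final), then incubated with compounds 96 hours at 37 C in 5% CO2. Luminescence after detection reagent addition reported growth.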
Sm TGR inh: S. mansoni TGR enzyme inhibition; Q962Y6; purified TGR, DTNB reduction, TNB absorbance 405 nm; Potency, µM (highest dose often 114 µM), for inactives: top-dose activity change, negative = inhibition, usual class: inhibitors; actives 3% (n = 360,000); AID 485364; note: % is set by controls: 0 for no effect and ±100 for the full control effect; nearly all actives have a fitted effect of over 60% in size
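TGR 20 nM + NADPH 100 uM (dispensed conc.), cpd preinc 15 min RT; start with NADPH (500 uM addition) then DTNB (15 mM addition). Kinetic TNB absorbance, 405 nm filter. Four-parameter Hill fit across titration.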
Pf growth 48h: inhibits P. falciparum growth in the first generation, 48 h. AID 504832. Potency, µM (highest dose often 28.7 µM), without a hit: at the highest dose activity change, negative = inhibition, hits mostly inhibitors. P. falciparum luciferase growth in erythrocytes, 48 h. actives 5.9% (n = 310,000); note: % is set by controls: 0 for no effect and ±100 for the full control effect
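Here the parasites carry a stable luciferase gene and grow inside erythrocytes in Albumax-based RPMI medium with compound for one erythrocytic cycle. Activity is scored as loss of luminescent signal.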
SARS PLP yeast: inhibitors of SARS-CoV papain-like protease in yeast | S. cerevisiae expressing SARS-CoV PLpro, growth rescue | Potency, µM (top dose mostly 32.9 µM), inactives show at the highest dose activity, positive = growth rescue, usual class: activators | actives 0.19% (n = 330,000); calls by dose curve; note: 0% is about no effect; nearly all actives have a fitted effect of over 55% in size
AmpC inh detg: inhibitors of E. coli AmpC beta-lactamase with detergent; P00811; AmpC hydrolysis of nitrocefin, absorbance 480 nm, 0.01% Triton; Potency, µM (doses to about 114 µM), inactives show at the top dose activity change, negative = inhibition, hits mostly inhibitors; actives 0.041% (n = 370,000); AID 485294;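 note: 0% = no-compound wells and -100% = no-enzyme wells; nearly all actives have a fitted effect of over 25% in size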
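20 mM phosphate pH 7.0 + 0.01% (detergent screen) or 0.0001% Triton X-100; 5.3 nM AmpC reagent; cpd preinc 15 min RT; nitrocefin (800 uM stock) to start; A480 q20 s × 4 min; Activity was normalised to no-enzyme and no-compound control wells.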
* hit, by the source's call; ? = inconclusive; · = not tested or not shown. Compounds with a hit are over-represented: about 12% of the library has one in this group of screens. Unless noted, calls come from the whole dose curve; as a rule, active = well fitted curve in the direction sought with a large enough effect; inconclusive = small, poorly fitted or top-dose-only effect, or another doubt; inactive = no such curve, though single readings can be large; an effect the other way counts as inactive or inconclusive. Potency is the fitted concentration of half-maximal effect.

SMILES | AmpC no deterg | Pf growth 96h | Sm TGR inh | Pf growth 48h | SARS PLP yeast | AmpC inh detg
CCc1ccc(CNC(=O)c2cc3ccccn3n2)cc1 | · | · | -1% | · | · | 1%
c1ccc(C2=NN(c3ccccc3)CC2)cc1 | -33% | 137% | 5µM* | 148% | -1% | 6%
O=C(NCc1ccc(F)cc1)c1c(O)c2cccc3c2n(c1=O)CCC3 | -20% | ? | 1% | 2% | 0% | ?
COc1ccc(-c2cc(C(F)(F)F)nc(SCC(=O)N3CC(C)OC(C)C3)n2)cc1OC (centres undefined) | -1% | ? | -14% | -18% | -15% | -7%
C=CCNC(=O)/C(C#N)=C/c1c(N(Cc2ccccc2)Cc2ccccc2)nc2ccccn2c1=O | 138% | 9.3µM* | -7% | 5.2µM* | 0% | -5%
Cc1c2c(=O)n(-c3nc4ccccc4s3)nc-2cc(O)n1Cc1ccccc1 | 16µM* | 2.9µM* | -7% | 2.9µM* | 2% | 0%
Cc1ccc(C(CCN(Cc2ccccc2)C(=O)c2ccco2)c2ccco2)cc1 (centres undefined) | ? | 13µM* | 20µM* | ? | -12% | -9%
O=C(COc1ccc(F)cc1)Nc1ccccc1C(=O)OCc1cc(=O)n2ccsc2n1 | · | · | -10% | · | · | 21%
Cc1cc(C)c(CN2CCC(n3nccc3NC(=O)CCOc3ccccc3)CC2)cc1C | 147% | 13µM* | -10% | ? | 0% | 1%
Cc1ccc(C(=O)Nc2nc(C(C)(C)C)cs2)s1 | -27% | · | 25% | 20% | -52% | 0%
COc1cc(SSc2cc(OC)cc([N+](=O)[O-])c2N)c(N)c([N+](=O)[O-])c1 | -34% | 9.3µM* | -1% | ? | -19% | -3%
CN(CC1CCN(CCc2cccc(C(F)(F)F)c2)CC1)C(=O)c1ccc(F)cc1 | 58% | 13µM* | -4% | -14% | -1% | 2%
COc1ccc(C(CNC(=O)c2nn(-c3ccccc3)c(=O)c3ccccc23)N2CCOCC2)cc1 (centres undefined) | 14% | 10µM* | -1% | -49% | 6% | -5%
Cc1ccc(-c2nc3sc4c(c3c(=O)n2N)CC(C)(C)OC4)cc1 | -21% | · | 9% | 9% | 7% | -1%
CCOc1cccc(C(=O)NC(=S)Nc2ccccc2)c1 | -29% | -20% | 40µM* | 245% | -4% | 2%
Cc1ccc(CN2CCN(C3CCN(C(=O)Nc4ccc(C)cc4Cl)CC3)C(=O)C2=O)cc1 | · | · | 38% | · | · | -9%
COc1cc2c(cc1OC)C(c1cc(OC)c(OC)cc1[N+](=O)[O-])N(C(C)=O)CC2 (centres undefined) | -17% | 0% | 89µM* | 14% | 1% | -7%
Cc1ccc(Nc2c(-c3ccccn3)nc3ccc(Br)cn23)cc1 | · | · | 5% | · | · | 9%
COc1ccccc1Cc1nc2ccccc2nc1SCC(=O)Nc1cccc(Cl)c1C | · | · | 0% | · | · | 7%
COc1ccc(-n2c(=S)[nH]c3cc(C(=O)NCCCN4CCCC4=O)ccc3c2=O)c(OC)c1 | -10% | 24% | -11% | -9% | 2% | 1%
O=S(=O)(Nc1ccc(N=Nc2ccc(O)c3ccccc23)cc1)c1ccccc1 | -24% | 5.2µM* | -12% | 2.3µM* | -49% | -1%
N#C/C(=C\c1cccc(Cl)c1)C(=O)c1ccccc1 | -32% | 0% | 50µM* | 5% | -3% | 0%
COc1ccc(Cn2c(O)c(C=Nc3ccc(O)cc3)c3ccccc3c2=O)cc1 | -23% | 12µM* | -19% | -23% | -8% | ?
O=C(CSc1nc2c([nH]c3ccccc32)c(=O)n1-c1ccc(F)cc1)NCc1ccc(F)cc1 | · | · | 0% | · | · | 3%
COc1ccc(NS(=O)(=O)c2ccc(N3CCOCC3)c(NC(=O)C(C)C)c2)cc1 | -14% | 9% | 22% | ? | 2% | 1%
SMILES | AmpC no deterg | Pf growth 96h | Sm TGR inh | Pf growth 48h | SARS PLP yeast | AmpC inh detg
Cc1ccc(O)c(NC(=O)CCC2CCCCC2)c1 | -28% | 13µM* | 4% | ? | -7% | 2%
Cc1cccc(N/C=C(\[N+](=O)[O-])S(=O)(=O)c2ccccc2)c1C | -21% | 24% | -24% | 12µM* | 1% | ?
CCOC(=O)/C(C#N)=C\c1ccc(O)c(OC)c1 | -3% | 0% | ? | -5% | -4% | -10%
CCOc1ccc(NC(=O)/C=C\C(=O)N(c2ccc(C(C)C)cc2)C(C(=O)NCc2ccco2)c2ccc(F)cc2)cc1 (centres undefined) | · | · | 56µM* | · | · | 10%
COc1ccccc1NC(=O)CSc1nc2ccccc2nc1N1CC(C)OC(C)C1 (centres undefined) | 59% | ? | -22% | ? | -9% | ?
COc1cc(C2C(C#N)=C(N)Oc3n[nH]c(C)c32)ccc1OC(=O)c1ccccc1 (centres undefined) | -13% | 17µM* | 0% | 3% | 1% | 0%
Cn1cccc1-c1nc2ccc(NC(=O)c3cccs3)cc2[nH]1 | -49% | 12µM* | -24% | 1% | -11% | ?
CC1CCn2c(nc3cc(C(=O)NCc4ccc(OC(C)C)cc4)ccc32)C1 (centres undefined) | · | · | 18% | · | · | 19%
C/C(=N\Nc1nc2ccccc2[nH]1)c1ccc([N+](=O)[O-])cc1 | -34% | 0.066µM* | 4% | 0.19µM* | 5% | -14%
COc1ccc(CCNC(=O)CCS(=O)(=O)c2cc(Br)cc3c2N(C(C)=O)CC3)cc1OC | · | · | -10% | · | · | ?
COc1ccc(-c2nsc(NC(=O)c3cccc(OC)c3)n2)cc1 | · | · | 4% | · | · | 16%
CCCCC1CCC(C(=O)N2CC(=O)Nc3ccc(C)cc3C2c2ccc(F)cc2)CC1 (centres undefined) | · | · | -5% | · | · | -1%
Cc1nn(CC(=O)NCc2ccc(N(C)C)cc2)c(=O)c2nn(-c3ccccc3)c(C)c12 | · | · | 10% | · | · | 22%
CN(C)Cc1c(C(=O)Nc2ccccc2)[nH]c2ccccc12 | -31% | 9.3µM* | -4% | 2.9µM* | 1% | ?
Cc1ccc(NC(=O)Cn2c(=O)n(CCC(=O)N3CCc4ccccc4C3)c(=O)c3ccccc32)cc1 | · | · | 15% | · | · | 3%
Cc1cc(N2CCN(c3ccc(F)cc3)CC2)nc2cc(O)ccc12 | -40% | 7.4µM* | 7% | · | -1% | -7%
CCn1ncc(C2=NOC(C(=O)NCC(C)C)C2)c1C (centres undefined) | -7% | · | -1% | · | -2% | 5%
CCOC(=O)c1c(C)n(-c2ccc(C)cc2)c2ccc(OCC(O)CNCC3CCCO3)cc12 (centres undefined) | 232% | 3.3µM* | -8% | ? | -4% | 0%
COc1cc(C2OC(=O)c3ccccc3S2)cc(OC)c1OC (centres undefined) | -8% | 7% | 32% | 10% | -1% | -3%
Cc1ccccc1N1C(=O)CC(Sc2nnc(-c3ccccc3)o2)C1=O (centres undefined) | -18% | 0% | 2.8µM* | 16% | -35% | -14%
